Values without a mark were called inactive. Results filed as inconclusive are left out. Entries that show only a call come without a potency. The source made the active and inactive calls. Calls follow the shape of the dose curve; as a rule, active = well fitted curve in the direction sought with a large enough effect; inconclusive = small, poorly fitted or top-dose-only effect, or another doubt; inactive = no such curve, though single readings can be large; an effect the other way counts as inactive or inconclusive. Peptide text beside a SMILES is read from it. * marks the point of attachment. Octanoyl = CCCCCCCC(=O)*
Assays:
[1] = system: Zika virus NS2B-NS3 protease (linked construct); experiment: Primary screen NINDS Rhodamine qHTS for Zika virus inhibitors (AID 1347160); details: purified NS2B-NS3 protease, Rhodamine110 substrate fluorescence; series mostly up to 57.1 µM; also: nearly all actives have a fitted effect of over 55% in size; also: potency is read from the fitted curve at half-maximal effect
Method in brief: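 Aprotinin served as in-plate control. Conditions: 25 nM linked NS2B-NS3, pH 8.0 Tris buffer, titrated compounds, 15 min preincubation and 15 min reaction with 1.5 microM Rhod110 substrate at room temperature.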

[2] = OV-KATE Cancer Cell Toxicity qHTS against the NCATS CANVASS Library (AID 1347345); details: OV-KATE cells viability, CellTiter-Glo luminescence, 72 h; series mostly up to 38.3 µM; also: potency is read from the fitted curve at half-maximal effect
Method in brief: (§1)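 Quantitative HTS format: an 11-concentration series was applied to 1000 cells/well following a 4-hour attachment. Cultures ran 72 hours before ATP luminescence detection by CellTiter-Glo.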

[3] = HPAF-II Cancer Cell Toxicity qHTS against the NCATS CANVASS Library (AID 1347346); details: HPAF-II viability, CellTiter-Glo ATP luminescence, 72 h; series mostly up to 38.3 µM; also: nearly all actives have a fitted effect of over 55% in size; also: potency is read from the fitted curve at half-maximal effect
Method in brief: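 Cytotoxicity read-out was CellTiter-Glo luminescence after 72 h at 37 degrees C exposure of HPAF-II cells (1000/well) to compounds in an 11-point titration.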

[4] = UWB1.289 Cancer Cell Toxicity qHTS against the NCATS CANVASS Library (AID 1347347); details: UWB1.289 viability, CellTiter-Glo luminescence, 72 h; series mostly up to 38.3 µM; also: nearly all actives have a fitted effect of over 60% in size; also: potency is read from the fitted curve at half-maximal effect
Method in brief: as §1

[5] = OV-SAHO Cancer Cell Toxicity qHTS against the NCATS CANVASS Library (AID 1347348); details: OV-SAHO viability, CellTiter-Glo luminescence, 72 h; series mostly up to 38.3 µM; also: nearly all actives have a fitted effect of over 55% in size; also: potency is read from the fitted curve at half-maximal effect
Method in brief: as §1

[6] = U-118MG Cancer Cell Toxicity qHTS against the NCATS CANVASS Library (AID 1347351); details: U-118MG viability, CellTiter-Glo luminescence, 72 h; series mostly up to 38.3 µM; also: potency is read from the fitted curve at half-maximal effect
Method in brief: as §1

[7] = COV-362 Cancer Cell Toxicity qHTS against the NCATS CANVASS Library (AID 1347352); details: COV-362 viability, CellTiter-Glo luminescence, 72 h; series mostly up to 38.3 µM; also: potency is read from the fitted curve at half-maximal effect
Method in brief: (§2)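 Toxicity was measured as CellTiter-Glo luminescence after 72 h exposure to an 11-point compound series. Compound was added to 1000 cells/well 4 h after seeding.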

[8] = A2780 Cisplatin Sensitive Ovarian Cancer Cell Toxicity qHTS against the NCATS CANVASS Library (AID 1347353); details: A2780 ovarian cancer viability, ATPLite luminescence, 72 h; series mostly up to 46.1 µM; also: nearly all actives have a fitted effect of over 60% in size; also: potency is read from the fitted curve at half-maximal effect
Method in brief: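 Cisplatin-sensitive A2780 ovarian cells (750/well) received compound in 11 concentrations, and were incubated 72 h at 37 °C. ATP content was measured by ATPLite luminescence; bortezomib served as control.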

[9] = UWB1.289-WTBRCA1 Cancer Cell Toxicity qHTS against the NCATS CANVASS Library (AID 1347354); details: UWB1.289-WTBRCA1 viability, CellTiter-Glo luminescence, 72 h; series mostly up to 38.3 µM; also: potency is read from the fitted curve at half-maximal effect
Method in brief: as §2

[10] = HPAF-II 24hr Apoptosis Induction qHTS against the NCATS CANVASS Library (AID 1347356); details: HPAF-II caspase-3/7 Caspase-Glo luminescence; series mostly up to 46.1 µM
Method in brief: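 Caspase-Glo 3/7 luminescence, read after 15 min room-temperature development, measures apoptosis in HPAF-II cells treated 24 h at 37 degrees C with an 11-point concentration series; 500 cells/well; doxorubicin control.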

[11] = HEK293 24hr Apoptosis Induction qHTS against the NCATS CANVASS Library (AID 1347359); details: HEK293 caspase-3/7 activation, Caspase-Glo luminescence; series mostly up to 46.1 µM
Method in brief: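 HEK293 cells, 500 per well, exposed to an 11-point compound series for 24 hours at 37 degrees C. Caspase 3/7 activity read by Caspase-Glo luminescence (DEVD substrate) after 15 min at room temperature.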

[12] = HEK293 12hr Apoptosis Induction qHTS against the NCATS CANVASS Library (AID 1347361); details: HEK293 caspase-3/7 Caspase-Glo luminescence; series mostly up to 46.1 µM
Method in brief: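 Cells are seeded, dosed with an 11-point compound series and incubated 12 hours. Caspase-3/7 activity is detected by luminescent DEVD-substrate reagent after 15 minutes at room temperature.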

[13] = system: NAD(P)H diaphorase (Clostridium kluyveri); experiment: Diaphorse counterscreen qHTS: Assay Interference Panel against the NCATS CANVASS Library (AID 1347362); details: Diaphorase enzyme, resazurin to resorufin fluorescence; series mostly up to 57.5 µM
Method in brief: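 Clostridium kluyveri diaphorase in PBS + 0.01% Tween-20 preincubated 15 min with compounds. Resazurin and NADH then added for 5 min at room temperature in the dark; resorufin fluorescence read (ex 525, em 598).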

[14] = qHTS for ATAD5 Agonist screened against the NCATS CANVASS Library (AID 1347367); details: HEK293T ATAD5-luciferase reporter, luminescence, 16 h; series mostly up to 46.1 µM;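 also: luciferase reporter driven by ATAD5 which rises upon DNA damage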
Method in brief: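 HEK293T-ATAD5 luc reporter; 2000 cells/well; 5hr settle; cpd 11-pt qHTS; 16hr 37C 5% CO2 dark; viability by CellTiter-Fluor (AFC fluorescence); then luciferase luminescence, 30min RT.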

[15] = MCF7 Cancer Cell Toxicity qHTS against the NCATS CANVASS Library (AID 1347369); details: MCF7 viability, ATP luminescence (CellTiter-Glo), 72 h; series mostly up to 46 µM
Method in brief: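 Cells seeded at 500/well, then compound pinned. Plates incubated 72 hr at 37C, 5% CO2. CellTiterGlo added; luminescence read.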

[16] = J3T Cancer Cell Toxicity qHTS against the NCATS CANVASS Library (AID 1347371); details: J3T dog glioma viability, ATP luminescence, 72 h; series mostly up to 46.1 µM; also: potency is read from the fitted curve at half-maximal effect
Method in brief: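 Cytotoxicity read as CellTiterGlo ATP luminescence after 72 h incubation (37C, 5% CO2) of J3T canine glioma cells (500/well) with an 11-point compound series.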

[17] = qHTS for Hypoxia signaling pathway (HIF-1) agonists against the NCATS CANVASS Library (AID 1347375); details: HRE-bla ME-180 cells, HIF-1 beta-lactamase reporter, 17 h; series mostly up to 38.3 µM
Method in brief: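 Beta-lactamase reporter under HRE control in ME-180 cells; compounds (11-point qHTS series) added after 5 hrs plating, then 17 hrs at 37C. FRET substrate read after 2 hr; same-well CellTiter-Glo luminescence gave viability and normalization.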

[18] = qHTS for Inflammasome Signaling Inhibitors: IL-1-beta AlphaLISA screen against the NCATS CANVASS Library (AID 1347379); details: THP-1 LPS/ATP, IL-1B AlphaLISA secretion, 16 h; series mostly up to 57.5 µM;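 also: human THP-1 cells primed with LPS then triggered with ATP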
Method in brief: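 Secreted IL-1B from human THP-1 cells quantified by AlphaLISA 16 hr after compound addition (final up to 57.5 uM). A 1 hr compound pretreatment preceded inflammasome activation with 250 ng/mL LPS plus 1.25 mM ATP (final).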

[19] = Vero-766 cells viability qHTS against the NCATS CANVASS Library: Counterscreen for Zika virus inhibition assay (AID 1347394); details: Vero 766 viability, CellTiter-Glo luminescence, 72 h; series mostly up to 46.1 µM; also: nearly all actives have a fitted effect of over 60% in size; also: potency is read from the fitted curve at half-maximal effect
Method in brief: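 Vero 766, no virus; 1000 cells/well; o/n attach; cpd 11-pt; 72 h, 37C, 5% CO2; CTG luminescence; cell-free media wells = 100% inhibition.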

[20] = qHTS for inhibitors of Wild type Zika virus screened against the NCATS CANVASS Library (AID 1347396); details: Vero cells, Zika virus CPE, CellTiter-Glo, 72 h; series mostly up to 45.9 µM; also: potency is read from the fitted curve at half-maximal effect
Method in brief: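 Vero 766 cells, 1000/well, o/n attach; cpds pin-transferred (11-pt qHTS); WT Zika added; 72 h, 37C, 5% CO2; CellTiter Glo lumi. Uninfected + vehicle = 100% inhibition.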

## CCCCCCCC(=O)N[C@@H](CC(C)C)C(=O)N[C@H](C=O)CCC(=O)O (Octanoyl-Leu-Glu-aldehyde)
[1]
  Potency: 39.2 µM (active)
[2]
  Potency: inactive
[3]
  Potency: inactive
[4]
  Potency: inactive
[5]
  Potency: inactive
[6]
  Potency: inactive
[7]
  Potency: inactive
[8]
  Potency: inactive
[9]
  Potency: inactive
[10]
  outcome: inactive
[11]
  Potency: inactive
[12]
  Potency: inactive
[13]
  Potency: inactive
[14]
  Potency: inactive
[15]
  Potency: inactive
[16]
  Potency: inactive
[17]
  Potency: inactive
[18]
  Potency: inactive
[19]
  Potency: inactive
[20]
  Potency: inactive

## CCCCCCCCCCCCCCCC(=O)OC/C=C(\C)CCCC(C)CC(C)C(C)C (stereo not given)
[1]
  Potency: 55.3 µM (active)
[2]
  Potency: inactive
[3]
  Potency: 0.298 µM (active)
[4]
  Potency: inactive
[5]
  Potency: inactive
[6]
  Potency: inactive
[7]
  Potency: inactive
[8]
  Potency: inactive
[9]
  Potency: inactive
[10]
  outcome: inactive
[11]
  Potency: inactive
[12]
  Potency: inactive
[13]
  Potency: inactive
[14]
  Potency: inactive
[15]
  Potency: inactive
[16]
  Potency: inactive
[17]
  Potency: inactive
[18]
  Potency: inactive
[19]
  Potency: inactive
[20]
  Potency: inactive

## C[C@@H](CCC[C@]1(C)C(=O)C=C[C@]23C[C@H]4C[C@H](O[C@@]4(C)C2)C31)C(=O)N[C@@H](CO)C(=O)O (stereo not given in full)
[1]
  Potency: inactive
[2]
  Potency: inactive
[3]
  Potency: inactive
[4]
  Potency: inactive
[5]
  Potency: inactive
[6]
  Potency: inactive
[7]
  Potency: inactive
[8]
  Potency: inactive
[9]
  Potency: inactive
[10]
  outcome: inactive
[11]
  Potency: inactive
[12]
  Potency: inactive
[13]
  Potency: inactive
[14]
  Potency: inactive
[15]
  Potency: inactive
[16]
  Potency: inactive
[17]
  Potency: inactive
[18]
  Potency: inactive
[19]
  Potency: inactive
[20]
  Potency: inactive

## C[C@@H]1O[C@H](c2c(O)cc(O)c3c(=O)cc(-c4ccc(O)cc4)oc23)[C@H](O)[C@H](O)[C@H]1O
[1]
  Potency: 34.9 µM (active)
[2]
  Potency: inactive
[3]
  Potency: inactive
[4]
  Potency: inactive
[5]
  Potency: inactive
[6]
  Potency: inactive
[7]
  Potency: inactive
[8]
  Potency: inactive
[9]
  Potency: inactive
[10]
  outcome: inactive
[11]
  Potency: inactive
[12]
  Potency: inactive
[13]
  Potency: inactive
[14]
  Potency: inactive
[15]
  Potency: inactive
[16]
  Potency: inactive
[17]
  Potency: inactive
[18]
  Potency: inactive
[19]
  Potency: inactive
[20]
  Potency: inactive

## C/C(=C\[C@H](C)C(=O)CCCC1CC(=O)NC(=O)C1)[C@@H]1OC(=O)/C=C/CC/C=C/C[C@@H](O)[C@@H]1C
[1]
  Potency: 17.5 µM (active)
[2]
  Potency: 2.11 µM (active)
[3]
  Potency: 1.49 µM (active)
[4]
  Potency: 2.11 µM (active)
[5]
  Potency: 2.98 µM (active)
[8]
  Potency: 833 nM (active)
[10]
  outcome: inactive
[11]
  Potency: inactive
[12]
  Potency: inactive
[13]
  Potency: inactive
[14]
  Potency: inactive
[15]
  Potency: inactive
[16]
  Potency: 2.64 µM (active)
[17]
  Potency: inactive
[18]
  Potency: 9.68 µM (active)
[19]
  Potency: inactive
[20]
  Potency: inactive

## C=C[C@]1(C)CC[C@@H]([C@H](C)C(=O)OCC)O1
[1]
  Potency: 27.2 µM (active)
[2]
  Potency: inactive
[3]
  Potency: inactive
[4]
  Potency: inactive
[5]
  Potency: inactive
[6]
  Potency: inactive
[7]
  Potency: inactive
[9]
  Potency: inactive
[10]
  outcome: inactive
[11]
  Potency: inactive
[12]
  Potency: inactive
[13]
  Potency: inactive
[14]
  Potency: inactive
[15]
  Potency: inactive
[16]
  Potency: inactive
[17]
  Potency: inactive
[18]
  Potency: inactive
[19]
  Potency: inactive
[20]
  Potency: inactive

## CC(=O)O[C@@H]1C=C2C(=O)OC[C@]2(O)[C@@]2(C)CCCC(C)(C)[C@H]12
[1]
  Potency: 19.6 µM (active)
[2]
  Potency: 5.94 µM (active)
[3]
  Potency: 13.3 µM (active)
[4]
  Potency: 10.6 µM (active)
[5]
  Potency: 5.94 µM (active)
[6]
  Potency: 18.8 µM (active)
[7]
  Potency: 8.38 µM (active)
[8]
  Potency: 1320 nM (active)
[9]
  Potency: 21.1 µM (active)
[13]
  Potency: inactive
[14]
  Potency: inactive
[18]
  Potency: 10.9 µM (active)
[19]
  Potency: 16.6 µM (active)
[20]
  Potency: 26.1 µM (active)

From PubChem BioAssay (NCATS)
